# From PubChem BioAssay (EPA / NIEHS)
# Active and inactive are the calls of the source. How the source made its calls: active means hit-call score of the fitted dose curve at least 0.9, where 1 is the maximum; inactive means score below 0.9.
# Read-out: urokinase plasminogen activator (uPA), PLAU (gene 5328)
# Experiment: BSK_KF3CT_uPA: BioMAP Diversity Plus: KF3CT Assay for urokinase plasminogen activator (uPA) Biomarker Activity (AID 2283075)
# Conditions: primary human keratinocytes with fibroblasts; actives raise or lower the signal
# Method in brief: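 Primary human keratinocyte/foreskin fibroblast co-culture exposed to chemical; uPA measured by ELISA at 24 h. Bidirectional fit versus DMSO, with parallel SRB total-protein staining for cytotoxicity.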
Compound,outcome,AC50
CCCCCCCCCCCC#N,inactive,
CC(C)CCCCCCCOC(=O)c1ccccc1C(=O)OCCCCCCCC(C)C,inactive,
O=[N+]([O-])C=Cc1ccccc1,,10.2 µM (active)
O=[N+]([O-])c1ccc(Cl)cc1,inactive,
Nc1ccc(-c2ccc(N)c(N)c2)cc1N,inactive,

# Read-out: CD40, CD40 (gene 958)
# Experiment: BSK_LPS_CD40: BioMAP Diversity Plus: LPS Assay for CD40 Biomarker Activity (AID 2283076)
# Conditions: primary human HUVEC with PBMC; actives raise or lower the signal
# Method in brief: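 ELISA readout of CD40 in HUVEC/PBMC co-culture (BSK_LPS system), 24 h post-dosing; bidirectional curve fit, DMSO baseline; parallel SRB total-protein staining for cytotoxicity.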
Compound,AC50,outcome
CCCCCCCCCCCC#N,30.8 µM (active),
CC(C)CCCCCCCOC(=O)c1ccccc1C(=O)OCCCCCCCC(C)C,,inactive
O=[N+]([O-])C=Cc1ccccc1,5.97 µM (active),
O=[N+]([O-])c1ccc(Cl)cc1,,inactive
Nc1ccc(-c2ccc(N)c(N)c2)cc1N,,inactive

# Read-out: Interleukin-8 (IL8), CXCL8 (gene 3576)
# Experiment: BSK_LPS_IL8: BioMAP Diversity Plus: LPS Assay for Interleukin-8 (IL8) Biomarker Activity (AID 2283078)
# Conditions: primary human HUVEC with PBMC; actives raise or lower the signal
# Method in brief: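 HUVEC + PBMC co-culture, LPS-activated; test chemicals dosed, IL-8 read by ELISA at 24 h. Bidirectional curve fit vs DMSO baseline (gain or loss of signal).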
Compound,AC50,outcome
CCCCCCCCCCCC#N,29 µM (active),
CC(C)CCCCCCCOC(=O)c1ccccc1C(=O)OCCCCCCCC(C)C,,inactive
O=[N+]([O-])C=Cc1ccccc1,20 µM (active),
O=[N+]([O-])c1ccc(Cl)cc1,,inactive
Nc1ccc(-c2ccc(N)c(N)c2)cc1N,,inactive
